How the values were obtained:
Assay in all cases: PBM binding z-score (relative to random genomic background probes); higher = stronger binding; sequences stand for … in GC…GCGATTGACAGCGTAGAATGAAGG
[1] = test system: FXR:RXRa (NR concentration 270 nM, RXRa partner concentration 90 nM)
How it was run: (§1)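 For binding z-scores, the reference was random background probes on custom Agilent 4×180K protein-binding microarrays. These arrays were incubated 1 h with ligand-free nuclear receptor dimers in PBS pH 7.4, 2% milk, 0.02% Triton X-100, 1 mM DTT, 0.2 mg/mL BSA and 0.4 mg/ml salmon testes DNA. Fluorescence was scanned after antibody detection of each partner (one per run) and regression-normalized.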

[2] = test system: LXRa:RXRa (NR concentration 270 nM, RXRa partner concentration 90 nM)
How it was run: as §1

[3] = test system: LXRa homodimer (NR concentration 270 nM)
How it was run: as §1

[4] = test system: LXRb:RXRa (NR concentration 270 nM, RXRa partner concentration 90 nM)
How it was run: as §1

[5] = test system: LXRb homodimer (NR concentration 270 nM)
How it was run: as §1

[6] = test system: PPARa:RXRa (NR concentration 270 nM, RXRa partner concentration 90 nM)
How it was run: as §1

[7] = test system: PPARg:RXRa (NR concentration 180 nM, RXRa partner concentration 90 nM)
How it was run: as §1

[8] = test system: PPARg:RXRa 270nM:90nM, anti-RXR (NR concentration 270 nM, RXRa partner concentration 90 nM)
How it was run: as §1

[9] = test system: PPARg:RXRa 30nM:10nM, anti-RXR (NR concentration 30 nM, RXRa partner concentration 10 nM)
How it was run: as §1

[10] = test system: PPARg:RXRa 90nM:30nM, anti-RXR (NR concentration 90 nM, RXRa partner concentration 30 nM)
How it was run: as §1

[11] = test system: PPARg:RXRa DBDmut IVT, anti-RXR (DBD mutation: RXRa K156A/R161A, NR concentration 270 nM, RXRa partner concentration 90 nM)
How it was run: as §1

[12] = test system: PPARg:RXRa IVT, anti-PPARg (NR concentration 270 nM, RXRa partner concentration 90 nM)
How it was run: as §1

[13] = test system: PPARg DBDmut:RXRa IVT, anti-PPARg (DBD mutation: PPARg1 K132A/R137A, NR concentration 270 nM, RXRa partner concentration 90 nM)
How it was run: as §1

[14] = test system: PPARg DBDmut IVT, anti-PPARg (DBD mutation: PPARg1 K132A/R137A, NR concentration 270 nM)
How it was run: as §1

[15] = test system: PPARg homodimer (NR concentration 180 nM)
How it was run: as §1

[16] = test system: PXR:RXRa (NR concentration 270 nM, RXRa partner concentration 90 nM)
How it was run: as §1

[17] = test system: PXR homodimer (NR concentration 270 nM)
How it was run: as §1

[18] = test system: RARa:RXR (NR concentration 270 nM, RXRa partner concentration 90 nM)
How it was run: as §1

[19] = test system: RARa homodimer (NR concentration 270 nM)
How it was run: as §1

[20] = test system: RARb:RXRa (NR concentration 270 nM, RXRa partner concentration 90 nM)
How it was run: as §1

Sequence | PBM binding z-score [1] | PBM binding z-score [2] | PBM binding z-score [3] | PBM binding z-score [4] | PBM binding z-score [5] | PBM binding z-score [6] | PBM binding z-score [7] | PBM binding z-score [8] | PBM binding z-score [9] | PBM binding z-score [10] | PBM binding z-score [11] | PBM binding z-score [12] | PBM binding z-score [13] | PBM binding z-score [14] | PBM binding z-score [15] | PBM binding z-score [16] | PBM binding z-score [17] | PBM binding z-score [18] | PBM binding z-score [19] | PBM binding z-score [20]
AGTCAAAGTTCATGACGAGGTAACGTAAAGCACG | 6.67 | 6.13 | 2.96 | 3.45 | 0.691 | 5.01 | 6.45 | 6.59 | 3.58 | 5.63 | 0.137 | 3.44 | 1.06 | 1.37 | 3.26 | 4.93 | 1.98 | 4.61 | 0.824 | 4.84
CGTCAAAGTTGAAGGTAACGTAACAGAAAGCAGC | -0.11 | -0.00279 | -0.157 | 0.207 | -0.458 | 1.02 | 0.813 | 1.01 | 0.188 | 0.76 | 0.274 | 0.441 | 0.243 | 0.266 | 0.228 | 0.242 | -0.121 | 0.656 | 0.1 | 1.64
TAGCCTAGGTCATTCAGGAGCCAGTATAGAAAGC | 4.36 | 3.63 | 0.522 | 2.42 | 0.687 | 3.57 | 1.84 | 2.24 | 0.638 | 1.63 | 1.4 | 2.52 | 0.758 | 0.0429 | 0.878 | 1.43 | -0.343 | 2.19 | -0.28 | 3.62
CCTAGTAGGCCAGGGTCACTCAAGCATTTCGCTT | 1.96 | 1.56 | -0.322 | 2.01 | -0.98 | 3.69 | 3.5 | 4.07 | 1.36 | 3.22 | 4.28 | 4.48 | -0.152 | -1.37 | 0.886 | 2.55 | -0.126 | 2.8 | -0.346 | 2.65
CCTAGTTGGTCAGGAGGTTACACACCGGATATGA | 0.491 | 0.633 | 0.538 | 1.02 | 0.258 | 1.5 | 1.14 | 1.4 | 0.448 | 1.07 | 0.814 | 1.65 | 0.504 | 0.527 | 1.84 | 0.862 | 0.653 | 1.38 | 0.725 | 1.47
GGAACGAGAGCATTCGAGTTGATAGCATGGCGAT | -0.374 | -1.05 | -0.97 | -1.11 | -1.55 | -0.713 | 0.37 | -0.536 | -0.607 | -0.728 | 0.00852 | -0.503 | -0.558 | -0.483 | -1.19 | 0.237 | -0.766 | -0.817 | -0.746 | -0.633
ACTCACGGGTCAACGAGGTTATAGCACGCGTATA | 6.65 | 4.67 | 0.969 | 4.03 | 0.564 | 5.34 | 4.39 | 4.55 | 1.72 | 3.08 | 1.79 | 2.88 | 0.756 | 1.16 | 4.09 | 5.33 | 4.27 | 5.51 | 1.43 | 4.27
CAAACTTGGTCACCGGAAGGTCAAAGTCCGCATG | 3.58 | 3.72 | 3.5 | 3.39 | 0.75 | 3.7 | 2.29 | 3 | 0.605 | 2.01 | 2.35 | 3.45 | 0.726 | 1.15 | 2.58 | 4.26 | 1.08 | 4.78 | 0.786 | 3.77
CGAAGGAGGGCATGAGTTGATAGCAAATGCCGAT | -0.0276 | -0.0888 | -0.504 | -0.073 | -0.785 | 0.988 | 1.13 | 1.1 | 0.326 | 0.97 | 2.57 | 2.1 | 0.0677 | -0.445 | 0.352 | 0.02 | -0.165 | 0.152 | -0.898 | 1.53
ACTATTAGTTGAGTTAGGGCAACCGATACGACGC | -0.00299 | -0.201 | 0.321 | -0.189 | 0.544 | -0.0901 | 0.832 | 0.293 | 0.372 | 0.303 | -0.0972 | 0.498 | 1.2 | 0.707 | 0.995 | 0.111 | 0.462 | -0.0618 | 1.3 | 0.797
GCTAGCAGGCCATTTGGGTCACTGAATGACGGGC | -0.0182 | -0.185 | -0.885 | -0.0353 | -0.763 | 1.33 | 0.576 | 0.447 | -0.489 | -0.116 | 1.8 | 2.35 | -0.118 | -0.738 | -0.224 | 0.537 | -0.19 | 0.876 | -0.661 | 1.49
ATTCCAAGGTGATCGTGAGGTCGTTGATACTAAC | 2.16 | 1.56 | 0.734 | 1.23 | 0.167 | 1.52 | 0.194 | 0.382 | 0.172 | 0.122 | 0.951 | 1.47 | 0.731 | 0.342 | 0.792 | 3.26 | 1.64 | 2.55 | 0.906 | 1.33
CCTGCTAGGTCGTGGTCAGCTAATCTACAGTATG | 0.204 | 0.138 | -0.589 | 0.0814 | -0.563 | 0.699 | -0.0367 | 0.111 | -0.191 | 0.0176 | 1.33 | 0.742 | -0.546 | -0.828 | 0.0786 | 0.00895 | -0.22 | 0.444 | -0.694 | 1.71
TCTAGTTGGTCACGGAGGTCAGACACGACGGGTA | 2.17 | 2.33 | 1.51 | 2.23 | 0.127 | 2.88 | 2.45 | 2.97 | 3.26 | 3.11 | 2.48 | 3.14 | 0.816 | 0.0631 | 2.07 | 2.96 | 0.703 | 2.79 | 0.955 | 3.26
GCTCGGAGGACAAGGTCAGAGCATTGTCCGTAGA | 1.99 | 1.75 | -0.445 | 1.15 | -0.84 | 2.48 | 0.798 | 1.67 | -0.55 | 0.636 | -0.234 | 0.996 | -1.46 | -0.733 | 0.964 | 1.69 | -0.0134 | 2.26 | -0.974 | 3.38
TTATCAAGGTGAGCTGAGGTCGTTGATCCAACTC | 1.87 | 1.22 | -0.0853 | 0.999 | -0.746 | 1.87 | 0.583 | 1.19 | 0.537 | 0.566 | 1.53 | 2.79 | 0.246 | -0.126 | 0.465 | 4.8 | 0.706 | 1.99 | -0.272 | 1.85
CCGACCGGGGCAGAAAGGTTACCATACCATCCGG | 0.539 | 0.79 | -0.149 | 0.91 | -1.19 | 1.89 | 0.899 | 1.07 | -0.267 | 0.343 | -0.478 | -0.0375 | -0.85 | -1.32 | 0.496 | 1.16 | -0.029 | 1.83 | -0.144 | 2.06
GCGACTGGGGCATCAGCAGGTTACGATAACTTAA | -0.306 | -0.214 | -0.449 | 0.641 | -0.638 | 1.38 | 1.05 | 0.876 | -0.247 | 0.263 | 3.75 | 3.19 | -0.586 | -0.712 | 0.335 | 0.0357 | -0.369 | 0.42 | -0.452 | 0.866

Reference: the supplement of paper PMC6555819
